About 840 (25%) of roughly 3,400 compounds were called active. Roughly 11% stayed inconclusive and do not appear here. The list is a sample of the results. Potency and affinity values are given separately. Values without a mark were called inactive.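 Rule for the calls: active = fitted half-maximal concentration of signal decrease at or below twice the sample's top tested concentration; inconclusive = flat curve between -70 and -30 percent, or poor fit; inactive = flat within 30 percent, signal rise, or potency above limit.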

The nature of the assay: T. gondii growth inhibition with IFN-gamma, dose response, cell-based, ME49Luc, HeLa, luciferase, 72 h (AID 1259418). As to conditions: T. gondii ME49Luc in IFN-y HeLa, stronger effect = lower value, -100% = high-dose IFN-γ control wells; at 19.5 µM unless noted.
For the molecule `CCS(=O)(=O)N1[C@H](CO)[C@@H](c2ccc(C#Cc3ccccc3F)cc2)[C@@H]1C#N`, the max activity was 8.21% [at 10 µM].

Consider `COc1cccc(CC(=O)Nc2ccc(-c3nc(-c4ccc(C)cc4)co3)cc2)c1`, for which the max activity is 20.4%.

`COCCCN1CCc2nc(SCc3nc(-c4ccccc4OC)oc3C)[nH]c(=O)c2C1`: the max activity is 25.6% [at 10 µM].

On to `COc1ccc(C(=O)Nc2ccc(-c3nc(-c4ccccc4)co3)cc2)cc1OC`, for which the max activity is 14.3% [at 0.16 µM].

As for `COC(=O)C1CC23C=CNC4CCC5(c6ccccc6NC15C2C)C43` (centres undefined), the max activity is 26.5% [at 10 µM].

For `COc1ccc(-c2nc3c(s2)CN(S(=O)(=O)c2ccc(F)cc2F)CC3)cc1`, the max activity was 13% [at 5 µM].

In the case of `COC(=O)c1cccc(NC(=O)Nc2ccc(-c3nc(-c4cc(C)ccc4C)co3)cc2)c1`, the max activity is 11.4% [at 5 µM].

Regarding `CCc1cc(C2CCCN2C(=O)Cn2nc(C(F)(F)F)cc2C)on1` (centres undefined), the max activity was -8.33% [at 5 µM].

Regarding `Cc1ccccc1-c1nc(CN2CCN(C(=O)Nc3cccc(C)c3C)CC2)c(C)o1`, the max activity is -5.68% [at 2.6 µM].

With `COCCCNC(=O)Cn1c(=O)c(S(=O)(=O)c2ccccc2)cc2cc(C)ccc21`, the max activity is 5.8% [at 2.6 µM].

As to `Cc1ccc(NC(=O)Nc2ccc(-c3nc(-c4cccc(Br)c4)co3)cc2)cc1`, the max activity is 18.1% [at 0.16 µM].

Turning to `Cc1ccc(-c2ccc(OCCNC(=O)c3sc(-c4ccccc4)nc3C)nn2)cc1`, the max activity was 10.9% [at 2.6 µM].

Take `COc1ccc(NC(=O)N2CCc3nc(-c4ccccc4)sc3C2)c(OC)c1`: the max activity was 19.6% [at 10 µM].

As to `Cc1cc(C2CCCN2C(=O)c2cc(C(F)(F)F)nn2C)on1` (centres undefined), the max activity was 8.24% [at 1.35 µM].

Regarding `Cc1nc(-c2ccc(F)cc2)sc1-c1ccc(SCc2ccccn2)nn1`, the max activity is 11.9%.

With `Cc1ccccc1NC(=O)N1C[C@H]2C[C@H](C(=O)NC3CCC3)[C@@H](C1)O2`, the max activity was 41.9%.

As to `Cc1ccc(-c2coc(-c3ccc(NC(=O)Cc4ccccc4C)cc3)n2)cc1`, the max activity was 19%.

Take `COc1cc(NC(=O)Nc2ccc(-c3nc(-c4cc(C)ccc4C)co3)cc2)cc(OC)c1`: the max activity is 6.94% [at 0.08 µM].

Turning to `COc1ccc(NC(=O)Nc2ccc(-c3nc(-c4ccc(C)cc4C)co3)cc2)cc1`, the max activity was -20.8% [at 0.16 µM].

In the case of `COc1ccc(C(=O)Nc2ccc(-c3nc(-c4ccc(C)cc4C)co3)cc2)cc1`, the max activity is 25.2% [at 0.35 µM].

For the molecule `COc1cc(OC)cc(C(=O)Nc2ccc(-c3nc(-c4cc(C)ccc4C)co3)cc2)c1`, the max activity was 19.3% [at 0.16 µM].

On to `COc1ccc(-c2nc3c(s2)CN(S(=O)(=O)c2ccc(C(C)(C)C)cc2)CC3)cc1`, for which the max activity is 5.19%.

Regarding `COc1ccc(-c2nc(Nc3ccccc3C)c3ccccc3n2)cc1`, the max activity is -9.66% [at 10 µM].

Consider `COc1ccc(CCNc2ncnc3c2cnn3-c2ccccc2)cc1OC`, for which the max activity is 24.5% [at 5 µM].

`CCSc1ccc2c(c1)N(CCCN1CCN(C)CC1)c1ccccc1S2`: the max activity is 26.9%.

As to `CCOC(=O)Cc1ccc(NC(=O)Nc2ccc(-c3nc(-c4ccccc4)co3)cc2)cc1`, the max activity was 9.92% [at 2.6 µM].

Turning to `OC[C@@H]1[C@@H](c2ccc(-c3cccc(F)c3)cc2)[C@@H]2CN(Cc3cncnc3)CCCCN12`, the max activity is 12.9%.

Take `Fc1cccc(-c2ccc(C3[C@H]4CNC[C@@H]3N4Cc3ccccn3)cc2)c1` (some centres undefined): the max activity was 18.9% [at 5 µM].

As for `OC[C@@H]1[C@@H](c2ccc(-c3cccnc3)cc2)[C@@H]2CN(Cc3ccccn3)CCCCN12`, the max activity is -5.02% [at 1.2 µM].

`COc1cccc(-c2ccc(C3[C@H]4CNC[C@@H]3N4Cc3nccs3)cc2)c1` (some centres undefined): the max activity was 51.8% [at 21 µM].

For the molecule `COc1cc(CN2C[C@@H]3N[C@H](C2)C3c2ccc(-c3ccc(C#N)cc3)cc2)cc(OC)c1` (some centres undefined), the max activity is 27% [at 10 µM].

For the molecule `O=C(c1cccs1)N1CCC2(CC1)Nc1cc(F)ccc1-n1cccc12`, the max activity is 9.34% [at 0.68 µM].

As to `O=C(CCC1Nc2c3ccccc3nc(=S)n2C1=O)NCCN1CCC(Cc2ccccc2)CC1` (centres undefined), the max activity is 54.5% [at 10 µM].

As for `CCc1ccc2c(c1)cc(S(=O)(=O)c1ccccc1)c(=O)n2CC(=O)NCCCOC`, the max activity is 8.62% [at 10 µM].

For the molecule `COCCN1CCc2nc(SCc3nc(-c4ccccc4OC)oc3C)[nH]c(=O)c2C1`, the max activity is 14.3% [at 5 µM].

As for `COc1cc(-c2noc(-c3nnn(Cc4nc(-c5ccccc5)oc4C)c3C)n2)ccc1OC(C)C`, the max activity was 9.04% [at 0.16 µM].

For `CSc1cccc(NC(=O)N2CCc3nc(-c4ccc(C)cc4)sc3C2)c1`, the max activity was 42.8% [at 10 µM].

Turning to `O=C(Nc1ccc(-c2nc(-c3ccccc3)co2)cc1)c1ccccc1Cl`, the max activity was 40%.

Turning to `Cn1nccc1C(=O)N1CCC2(CC1)Nc1cc(F)ccc1-n1cccc12`, the max activity was -9.01%.

For `c1csc(-c2cc(NC3CCNCC3)nc3[nH]ccc23)n1`, the max activity is 35.6% [at 5 µM].

As for `COc1cc(Nc2nc(SCc3ccccc3Cl)nc3ccccc23)cc(OC)c1OC`, the max activity was 11% [at 0.68 µM].

`Fc1ccc(Nc2nc(SCc3ccccc3F)nc3ccccc23)cc1`: the max activity is 12.5%.

On to `Fc1cccc(CSc2nc(Nc3ccc4c(c3)OCO4)c3ccccc3n2)c1`, for which the max activity is 11.5%.

As for `Clc1ccc(CSc2nc(Nc3ccc4c(c3)OCO4)c3ccccc3n2)cc1`, the max activity was 5.7% [at 2.6 µM].

Turning to `CCc1ccc(-c2noc(-c3nnn(Cc4nc(-c5ccccc5)oc4C)c3C)n2)cc1`, the max activity is 20.7%.

Consider `Cc1ccc(NC(=O)Nc2ccc(-c3nc(-c4ccc(C)cc4C)co3)cc2)cc1`, for which the max activity was 46.2%.

Regarding `Cc1ccccc1CNC1=NCCNC12CCN(S(=O)(=O)c1ccc(CC(C)C)cc1)CC2`, the max activity was 13.3% [at 2.6 µM].

`Cc1ccc(CNC2=NCCNC23CCN(S(=O)(=O)c2ccc(CC(C)C)cc2)CC3)cc1`: the max activity is 13.1% [at 10 µM].

On to `CC(C)Cc1ccc(S(=O)(=O)N2CCC3(CC2)NCCN=C3NCc2cc(F)cc(F)c2)cc1`, for which the max activity is 20.3%.

Regarding `COc1ccc(NC(=O)N2CCc3nc(-c4ccccc4)sc3C2)cc1OC`, the max activity is -8.38% [at 0.35 µM].

Regarding `Cc1nc(OCC(=O)Nc2ccc(Br)cc2)c2ccccc2n1`, the max activity was 28% [at 1.35 µM].

For `Cc1ccc(C)c(NC(=O)COc2nc(C)nc3ccccc23)c1`, the max activity is 15.8% [at 10 µM].

With `N#CCSC1=Nc2ccccc2C2=NC(CCC(=O)NCc3ccccc3)C(=O)N12` (centres undefined), the max activity is 72.9%.

As for `CCOc1ccc(-c2nc(CN3CCN(C(=O)Nc4cc(C)ccc4C)CC3)c(C)o2)cc1`, the max activity is -22.4%.

Consider `Cc1nc(OCC(=O)Nc2ccccc2Cl)c2ccccc2n1`, for which the max activity was 28.8% [at 0.35 µM].

With `CCc1nc(OCC(=O)Nc2cc(OC)cc(OC)c2)c2ccccc2n1`, the max activity is 14.7% [at 0.68 µM].

As for `COc1ccc(-c2nc(Cn3nnc(-c4nc(-c5cccnc5)no4)c3C)c(C)o2)cc1`, the max activity is 6.33% [at 5 µM].

As to `Cc1nc(OCC(=O)Nc2cccc(C)c2C)c2ccccc2n1`, the max activity was 9.02% [at 0.16 µM].

For `Cc1nc(CCNC(=O)[C@H]2CCCN2S(=O)(=O)c2ccc(C)c(C)c2)cs1`, the max activity was 15.2% [at 10 µM].

Turning to `Cc1nc(CCNC(=O)[C@H]2CCCN2S(=O)(=O)c2ccc(Cl)cc2)cs1`, the max activity is 23.5% [at 0.16 µM].

As to `Cc1nc(CCNC(=O)[C@H]2CCCN2S(=O)(=O)c2ccc(F)cc2)cs1`, the max activity is 18.1% [at 1.35 µM].

For the molecule `Cc1c(S(=O)(=O)N2CCC[C@@H]2C(=O)NCCc2csc(-c3ccccc3)n2)cnn1C(F)F`, the max activity is 5.67% [at 2.6 µM].

In the case of `O=C(NCCc1csc(-c2ccccc2)n1)[C@H]1CCCN1S(=O)(=O)c1cccc(F)c1`, the max activity was -25.4% [at 1.35 µM].

Regarding `Cc1nc(CCNC(=O)[C@H]2CCCN2S(=O)(=O)c2ccccc2C)cs1`, the max activity is 12.4% [at 10 µM].

Regarding `Cc1ccc(S(=O)(=O)N2CCC[C@@H]2C(=O)NCCc2csc(C)n2)cc1`, the max activity is 7.86% [at 10 µM].

As for `CCc1ccc(S(=O)(=O)N2CCc3nc(-c4cccc(OC)c4)sc3C2)cc1`, the max activity was -5.58% [at 5 µM].

Take `Cc1cccc(-n2ncc3c(NC4CCCCCCCCCCC4)ncnc32)c1`: the max activity was 22.5% [at 10 µM].

Turning to `CCOC(=O)c1cccc(NC(=O)Nc2ccc(-c3nc(-c4ccccc4)co3)cc2)c1`, the max activity is 14.5% [at 0.16 µM].

`COc1ccccc1-c1nc(Cn2nnc(-c3nc(-c4ccc(F)cc4)no3)c2C)c(C)o1`: the max activity was 9.82% [at 0.16 µM].

Consider `CS(=O)(=O)N1CCO[C@@H]2CN(C(=O)Cc3ccccn3)CC[C@H]2C1`, for which the max activity is -7.92% [at 0.3 µM].

On to `COc1ccc(-c2nc(Cn3nnc(-c4nc(-c5ccc(OC(C)C)cc5)no4)c3C)c(C)o2)cc1`, for which the max activity is 11.3% [at 0.35 µM].

On to `COc1cccc(NC(=O)Nc2ccc(-c3nc(-c4cccc(Br)c4)co3)cc2)c1`, for which the max activity is 13.3%.

Consider `Cc1ccc(C(=O)Nc2c(C(=O)N3CCCC3)[nH]c3ccc(C)cc23)cc1`, for which the max activity is 49.7% [at 10 µM].

As to `CCC(C)NC(=O)Cn1c(=O)c(S(=O)(=O)c2ccccc2)cc2cc(C)ccc21` (centres undefined), the max activity is -4.98% [at 10 µM].
